Bioassay records (PubChem)
CF NFkB inh: cystic fibrosis NF-kB activation inhibition; inhibition, % at 5 µM; hit rate 0.86% among 360,000; AID 588850; KKLEB NF-kB-GFP reporter, PAF-induced, GFP fluorescence overnight;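 active = at least 50% inhibition at 5 µM, scaled per plate between neutral and stimulator controls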;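 also: PAF is a Pseudomonas aeruginosa culture filtrate used as stimulus; plate controls were PAF-stimulated DMSO wells for no effect and unstimulated DMSO wells for full effect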
KKLEB tox: counter-screen for CF NF-kB inhibitors: cytotoxicity | AID 602141 | activity change (cytotoxicity), % at 5 µM | hit rate 0.36% among 360,000 | KKLEB CF airway cells viability, ATPlite luminescence, overnight; hits give low values; cells stimulated with P. aeruginosa culture filtrate;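 active = corrected activity change at or below -50% at 5 µM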
Peg3 prom inh: inhibitors of Peg3 promoter. HeLa PEG-Prom luciferase reporter, luminescence, overnight. inhibition, % at 20 µM. hit rate 1.7% among 360,000;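 active = inhibition of at least 50% at 20 µM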
HIF-2a inh: inhibitors of HIF-2a. inhibition, % at 18.8 µM. 786-0 RCC cells HIF-2a reporter, luciferase luminescence, overnight. hit rate 0.72% among 360,000;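 active = inhibition of the luminescence signal of 40% or more relative to plate controls, in a single-dose primary screen at 18.75 µM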
TROY NFkB inh: inhibitors of TROY-dependent NF-kB signaling | Q293 LMP1-TROYcd NF-kB luciferase reporter, 4 h | AID 1347056 | hit rate 0.98% among 360,000 | inhibition, % at 10 µM;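 active = compounds whose plate-normalised and pattern-corrected inhibition of the luciferase reporter signal at the single screening dose is 50% or more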
TWEAK Fn14 block: blocks TWEAK-Fn14 interaction in a reporter cell assay | TWEAK-stimulated Fn14 reporter cells, luciferase luminescence, 8 h | inhibition, % at 10 µM | hit rate 2% among 360,000 | AID 1159606; in the data active = inhibition above about 50%
Mdm2-MdmX confirm: confirmation of inhibitors of human Mdm2/MdmX interaction, set 2; shares compounds with HIF-2a inh; SaOS-2 split-luciferase Mdm2/MdmX complementation, luminescence; inhibition, % at 8 µM; hit rate 99% among 740;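 active = mean inhibition of the luminescence signal across two replicates at or above 26 percent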
Target sequence (O15151 whole entry, looked up): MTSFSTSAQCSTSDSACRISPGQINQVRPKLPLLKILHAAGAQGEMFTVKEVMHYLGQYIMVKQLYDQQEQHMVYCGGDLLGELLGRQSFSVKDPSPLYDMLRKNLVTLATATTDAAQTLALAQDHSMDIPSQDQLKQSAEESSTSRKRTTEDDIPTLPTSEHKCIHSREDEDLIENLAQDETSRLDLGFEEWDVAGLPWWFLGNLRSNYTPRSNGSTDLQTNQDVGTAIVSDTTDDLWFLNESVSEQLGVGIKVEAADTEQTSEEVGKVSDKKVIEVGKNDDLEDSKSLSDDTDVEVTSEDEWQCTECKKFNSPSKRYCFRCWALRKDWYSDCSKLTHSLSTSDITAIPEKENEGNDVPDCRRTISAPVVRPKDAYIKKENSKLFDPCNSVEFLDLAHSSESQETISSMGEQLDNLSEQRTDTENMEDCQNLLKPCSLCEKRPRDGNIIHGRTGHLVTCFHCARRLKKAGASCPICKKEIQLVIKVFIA
Target sequence (Q00987 whole entry, looked up): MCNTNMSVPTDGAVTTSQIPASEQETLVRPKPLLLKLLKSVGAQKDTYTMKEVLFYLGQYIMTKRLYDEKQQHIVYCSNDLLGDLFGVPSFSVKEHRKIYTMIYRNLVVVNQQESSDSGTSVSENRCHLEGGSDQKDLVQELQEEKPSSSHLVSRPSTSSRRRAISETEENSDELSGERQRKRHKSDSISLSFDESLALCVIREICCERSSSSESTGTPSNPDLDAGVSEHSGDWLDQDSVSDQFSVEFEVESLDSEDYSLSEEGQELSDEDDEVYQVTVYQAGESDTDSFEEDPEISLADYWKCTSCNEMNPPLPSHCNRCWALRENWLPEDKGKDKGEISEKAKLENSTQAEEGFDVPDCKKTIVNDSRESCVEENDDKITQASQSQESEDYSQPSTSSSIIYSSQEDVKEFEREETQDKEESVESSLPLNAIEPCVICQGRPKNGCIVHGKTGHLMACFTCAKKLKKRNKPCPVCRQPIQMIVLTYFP
HIF-2a inh conf: confirmation of HIF-2a inhibitors. shares compounds with HIF-2a inh. 786-0 RCC cells, HIF-2a luciferase reporter luminescence, overnight. inhibition, % at 18.8 µM. hit rate 56% among 1,800;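 active = mean inhibition across four replicates of at least 40 percent at the single tested concentration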
HIF-1a counter: inhibits HIF-1a reporter, a counter-screen for HIF-2a inhibitors | inhibition, % at 18.8 µM | AID 651589 | hit rate 72% among 1,800 | MiaPaCa-2 HIF-1a luciferase reporter, desferoxamine, overnight | shares compounds with HIF-2a inh;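 active = mean inhibition of the reporter signal across four replicates at the single tested dose of 50% or more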
Starred values were filed as active, the others as inactive; / = no result given. Sampled rows, rich in hits. Any-hit rate of the full collection: about 4%.

SMILES | CF NFkB inh | KKLEB tox | Peg3 prom inh | HIF-2a inh | TROY NFkB inh | TWEAK Fn14 block | HIF-2a inh conf | HIF-1a counter | others
CCCn1c(CN2CCN(C(=O)c3ccco3)CC2)nc2cc(S(=O)(=O)N(C)C)ccc21 | -1 | 14 | 3 | 5 | -5 | 5 | / | /
CNC[C@H](CC1CCCCC1)NC[C@H](CO)NCCc1cccc(C(F)(F)F)c1 | 31 | -19 | 101* | 2 | -16 | -23 | / | / | Mdm2-MdmX confirm=103*
CCOc1ccc(-c2cc(CCCC(=O)Nc3cccc(OC)c3)no2)cc1 | 6 | -6 | -13 | 42* | 24 | 57* | 52* | 70*
CC(C)(C)NC(=O)CSc1nc(O)cc(=O)[nH]1 | -20 | 22 | 10 | 41* | 19 | 5 | 6 | -1
CC1CN(CCc2ccccc2)c2nc3c(c(=O)n(C)c(=O)n3C)n2C1 (centres undefined) | 7 | -22 | 19 | 18 | 9 | 12 | / | /
CC(=O)N1CCc2cc(NC(=O)C3(C)CCN3Cc3ccccc3Cl)ccc21 (centres undefined) | 6 | 5 | -8 | -37 | 18 | -14 | / | /
CCOC(=O)[C@@H]1[C@H]2COc3cc(OC)ccc3[C@@H]2N2C(=O)N(c3ccc(Cl)cc3)C(=O)[C@@]12C | 11 | -9 | -93 | -107 | -58 | -12 | / | /
C[C@@H]1Cc2c(O)c(O)cc(O)c2C(=O)O1 | 0 | 10 | 0 | 10 | 3 | -4 | / | /
CC(C)Oc1ccc(CNC(=O)C2CCCN(S(=O)(=O)N3CCOCC3)C2)cc1 (centres undefined) | -4 | 2 | -2 | 9 | -3 | 16 | / | /
Cc1ccc(OCC(=O)c2cc(C)n(Cc3cccs3)c2C)c([N+](=O)[O-])n1 | 5 | 0 | 43 | 58* | -11 | 3 | 72* | 95*
COc1cccc(CN(C)C(=O)c2cccc(NC(=O)CC3SC(N4CCCCC4)=NC3=O)c2)c1OC (centres undefined) | -42 | 13 | 18 | -8 | 3 | 1 | / | /
CC[C@@H](C)[C@H](CN[C@H](CNC)C(C)C)NC[C@@H](C)c1ccc(CC(C)C)cc1 | 3 | -10 | 99* | -1 | -6 | -43 | / | / | Mdm2-MdmX confirm=103*
CC1CCCC(NC(=O)COC(=O)c2ccc(Cl)nc2)C1C (centres undefined) | -1 | 5 | -1 | 6 | -5 | -1 | / | /
CCC(C)NC(=O)c1ccc(N2CC3CC(C2)c2cccc(=O)n2C3)c(NC(=O)c2ccc(Br)o2)c1 (centres undefined) | -7 | 3 | 14 | 2 | 6 | -13 | / | /
COc1cccc(CNC(=O)COC(=O)c2nc(Cl)c(Cl)c(Cl)c2Cl)c1 | 30 | -16 | 90* | 58* | 39 | 94* | 32 | 9
O=C(C[C@H]1C[C@H](C(=O)N2CCCCC2)[C@@]2(CCc3ccccc3)c3[nH]c4ccc(Cl)cc4c3CCN2C1=O)NCCCn1ccnc1 | -1 | 6 | 33 | 76* | 55* | 32 | 12 | 98*
O=C1C(Cl)=C(NCCc2ccccc2)C(=O)N1CCc1ccccc1 | 0 | 0 | -110 | -168 | -22 | -13 | / | /
COc1cc(/C=C/[N+](=O)[O-])ccc1OC(=O)c1cc2ccccc2oc1=O | 35 | -4 | 69* | 61* | 53* | 20 | 34 | 38
Cn1c(=O)[nH]c(=O)c2c1nc(SCc1ccccc1Cl)n2CC(N)=O | -2 | 2 | -1 | 2 | -12 | 4 | / | /
COc1ccc(NC(=O)/C(C#N)=C/c2ccc(Sc3nncn3C)c([N+](=O)[O-])c2)cc1 | 12 | 0 | 26 | 43* | 6 | 13 | 24 | 21
CCC(C)(C(=O)NC1CCCC1)N(Cc1ccco1)C(=O)c1ccc2c(c1)OCO2 (centres undefined) | -10 | -9 | 16 | 0 | 10 | -34 | / | /
Cc1ccc(NC(=S)/C(C#N)=C2/Nc3ccccc3S2)cc1 | 43 | 5 | 30 | 68* | 41 | 39 | 40 | 56*
CC1CCC(NC(=O)c2cc(Cl)nc3ccccc23)CC1 (centres undefined) | -10 | -10 | -92 | -112 | -8 | -3 | / | /
CCSC1(SCC)N=C(N)C2(C#N)C(c3ccc(F)cc3)C12C#N (centres undefined) | 42 | 0 | 107* | 49* | / | 13 | 59* | 93*
COc1cc(/C=C/C(=O)c2ccc(C)c([N+](=O)[O-])c2)cc(OC)c1O | 43 | -39 | 63* | 47* | 32 | 69* | 21 | 36
SMILES | CF NFkB inh | KKLEB tox | Peg3 prom inh | HIF-2a inh | TROY NFkB inh | TWEAK Fn14 block | HIF-2a inh conf | HIF-1a counter | others
CCOC(=O)CNC(=O)CSc1ncnc2c1cnn2-c1ccccc1 | 11 | 1 | 19 | 41* | -7 | 13 | 30 | -7
CCn1c2c(c3cc(OCC(C)C)ccc31)CCCC2=O | 12 | -4 | 9 | 10 | 12 | -16 | / | /
COc1ccc(C)cc1Nc1n[n+](C)c(-c2c3ccccc3cc3ccccc23)s1 | 5 | 2 | -6 | -25 | -8 | -23 | / | /
O=C(CSc1nnc(-c2ccccc2Cl)o1)N1CCOCC1 | 0 | -11 | -255 | -170 | -44 | 5 | / | /
O=CNc1cc(-c2ccccc2)cn2c(-c3ccc(F)c(Cl)c3)cnc12 | 0 | -16 | 10 | -13 | 9 | 24 | / | /
COc1ccc(Br)cc1/C=C/C(=O)c1ccc(NC(C)=O)cc1 | 42 | 17 | 106* | 85* | 42 | 84* | 64* | 106*
Cc1cc2[nH]c3c4ccccc4nc(C)c3c2cc1C | -50 | -68* | 106* | 92* | 78* | -72 | -4 | 105*
[2H]C([2H])(CCOS(N)(=O)=O)c1ccccc1 | -3 | 2 | 11 | 3 | -14 | 16 | / | /
NCCCn1cnc2ccccc21 | 8 | 2 | 4 | 47* | 0 | 11 | 1 | 25
COc1cc(/C=C(/C#N)c2nc3ccccc3[nH]2)ccc1OCC(=O)Nc1ccccc1C(C)C | 0 | 5 | 5 | -11 | -5 | 4 | / | / | Mdm2-MdmX confirm=101*
CS(=O)(=O)c1nc(-c2ccccc2)cc(-c2ccccc2)c1C#N | 61* | -15 | 101* | 76* | -19 | -28 | 34 | 106*
CC(=O)c1c(C)[nH]c(C(=O)Nc2ccc(C)cn2)c1C | -25 | 5 | 49 | 46* | 67* | 95* | 60* | 56*
COc1ccccc1-c1cc(C(F)(F)F)nc(S(=O)(=O)CCCC(=O)N2CCCCC2C)n1 (centres undefined) | 92* | -75* | 110* | 91* | 65* | 83* | 91* | 107*
C=CCn1cccc(/C=C/C(=O)c2ccc(C(C)(C)C)cc2)c1=S | 37 | -52* | 102* | 70* | -12 | 2 | 61* | 105*
CCCN1C(=O)C(=O)c2cc(C)ccc21 | -1 | 5 | -4 | 3 | -14 | -4 | / | /
